± gives the standard deviation.
How the values were obtained:
[1] = test system: MILI (PIWIL2) piRISC loaded with piRNA #1 (26 nt); test: pre-steady-state target cleavage rate (min^-1); guide: piRNA #1 5'p-UGAGGUAGUAGGUUGUAUAGUAUCCA; higher = faster piRNA-guided slicing of the target; conditions: auxiliary factor: 500 nM mouse GTSF1
In short: (§1)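 With or without 500 nM GTSF1 partner protein, 1 nM active affinity-purified piRISC carrying one synthetic guide was mixed with 0.1 nM transcribed, DNA-blocked target RNA library in HEPES–potassium acetate buffer at 33 °C for 0–8 or 0–960 min. Uncleaved targets were sequenced and normalised to depth and to weakly complementary targets, three trials were pooled, and k3 was capped at 0.0001 min^-1. The pre-steady-state cleavage rate came from a burst-and-steady-state fit.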

[2] = test system: EfPiwi piRISC loaded with piRNA #1 (26 nt); test: pre-steady-state target cleavage rate (min^-1); auxiliary factor: 500 nM Ephydatia muelleri Gtsf1; guide: piRNA #1 5'p-UGAGGUAGUAGGUUGUAUAGUAUCCA; MIWI and MILI are mouse PIWI proteins and EfPiwi is from a freshwater sponge; tags in brackets are library labels; higher = faster piRNA-guided slicing of the target
In short: as §1

| Sequence | pre-steady-state target cleavage rate [1] | pre-steady-state target cleavage rate [2] |
| --- | --- | --- |
| GGAGACGAUACUAAUACAACCUACUACCUCA | 0.134 ± 0.01 | 0.0773 ± 0.031 |
| GGAGACCAUACUGAUACAACCUACUACCUCA | 0.112 ± 0.014 | 0.0368 ± 0.013 |
| GGAGACGAUACUAUACAACUCUACUACCUCA | 0.00377 ± 0.0022 | 0.00452 ± 0.0031 |
| GGAGUGGAUACUAUACAACCUACUACCGCA | 0.0694 ± 0.0095 | 0.00573 ± 0.002 |
| GGAGAGGAUACUAUACAACCUACAAGCUCA | 0.00476 ± 0.0031 | 0.00284 ± 0.0023 |
| GGAGACGAUACUAUACAACCUACUACCACA | 0.185 ± 0.018 | 0.00487 ± 0.0013 |
| GGAGACGAAACUAUACAACCUACAACCUCA | 0.133 ± 0.031 | 0.00368 ± 0.0027 |
| GGAGACCAAACUAUACAACCUACUACCACA | 0.118 ± 0.028 | 0.00528 ± 0.0044 |
| GGAGAGGUUACUAUACAACCUUCUACCUCA | 0.00963 ± 0.0021 | 0.00505 ± 0.0025 |
| GGAGUGGUAACUAUACAACCUACUACCUCA | 0.141 ± 0.016 | 0.0157 ± 0.0069 |
| GGAGACCUAACUAUACAACCUACUACCUCCA | 0.123 ± 0.021 | 0.015 ± 0.0066 |
| GGAGACGAUACUAUACAACCUACUUCCACA | 0.0194 ± 0.0082 | 0.00373 ± 0.0021 |
| GGAGAGGAAACUAUACAACGUACUACCUCA | 0.0138 ± 0.0051 | 0.00339 ± 0.0016 |
| GGAGAGGAUACUAUAGAACCUUCUACCUCA | 0.00389 ± 0.0026 | 0.003 ± 0.002 |
| GGAGUGAGAUACUAUACAACCUACUACCUCA | 0.189 ± 0.012 | 0.0362 ± 0.015 |
| GGAGUGGAUACUAAACUACCUACUACCUCA | 0.172 ± 0.011 | 0.00956 ± 0.0047 |
| GGAGACGAUACUAUUCAACGUACUACCUCA | 0.0257 ± 0.0034 | 0.00355 ± 0.0011 |
| GGAGUCGAUACUAUACAACCUACUACCACA | 0.175 ± 0.014 | 0.0037 ± 0.0015 |
| GGAGACCUAAUUAUACAACCUACUACCUCA | 0.0979 ± 0.011 | 0.0144 ± 0.0065 |
| GGAGAGGAUACUAUACAACCUACCACCUCA | 0.129 ± 0.018 | 0.00459 ± 0.002 |

Source: the supplement of paper PMC10338343
